# Measured values taken from publication PMC8384837, “Expanding the binding specificity for RNA recognition by a PUF domain”.
# Biological target: PUM1 PUF domain R8-TWK (Homo sapiens, UniProt Q14671 828-1176, N1122T;Y1123W;Q1126K)
# Assay: yeast three-hybrid, YBZ-1, SC-Leu-His + 0.5 mM 3-AT, 4 days
# Settings: tags: N-Gal4 AD-HA kept; label: inside an RPR1-promoter hybrid RNA with tandem MS2 sites; ssRNA
# How it was run: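 The interaction score is the log change in how often each variant appears, from input to selection. Frequencies came from PCR-amplified, Illumina-sequenced repeat regions of Pumilio-1 PUF domain libraries grown in strain YBZ-1 (LexA–MS2 coat fusion, HIS3 reporter) alongside matching RNA elements. Input plates were SC-Leu and selection plates were SC-Leu-His + 0.5 mM 3-AT, each for four days, and the log2 calculation used a pseudocount of 1 where a variant was absent.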
# Chain of PUM1 PUF domain R8-TWK (Q14671 828-1176 N1122T/Y1123W/Q1126K): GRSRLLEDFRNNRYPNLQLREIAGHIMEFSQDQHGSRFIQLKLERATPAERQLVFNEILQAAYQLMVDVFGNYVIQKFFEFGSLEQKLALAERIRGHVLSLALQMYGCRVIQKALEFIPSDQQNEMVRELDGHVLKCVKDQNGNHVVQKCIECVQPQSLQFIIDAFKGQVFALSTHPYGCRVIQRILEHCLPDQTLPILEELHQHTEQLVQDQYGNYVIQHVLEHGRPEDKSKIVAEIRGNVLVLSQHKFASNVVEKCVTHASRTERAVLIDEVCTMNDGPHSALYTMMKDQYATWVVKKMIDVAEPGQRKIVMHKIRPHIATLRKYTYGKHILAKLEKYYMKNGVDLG
row,Sequence,binding signal
1,GGCUAGAACUAGUGGAUCCCCCGGCGCCCGGCGGCUCGAGCCCGGGUAAGCGUAAAUAGUCUGCAUGCCGCCGGGCGCCAUGCCUGCAGGUCGACUCUAGAAAACAUG,2.23 log2 enrichment (interaction score)
2,GGCUAGAACUAGUGGAUCCCCCGGCGCCCGGCGGCUCGAGCCCGGGUAAGUGUAAAUAGUCUGCAUGCCGCCGGGCGCCAUGCCUGCAGGUCGACUCUAGAAAACAUG,5.8 log2 enrichment (interaction score)
3,GGCUAGAACUAGUGGAUCCCCCGGCGCCCGGCGGCUCGAGCCCGGGUAAGGGUAAAUAGUCUGCAUGCCGCCGGGCGCCAUGCCUGCAGGUCGACUCUAGAAAACAUG,3.33 log2 enrichment (interaction score)
